# Results as given in paper PMC11006913.
# Substitutions are numbered along the chain they refer to.
# Experiments:
# Test in all cases: PBM; 200 nM protein, PBS
# Conditions in all cases: dsDNA, one strand shown
# HOXB9 [1] = biological target: HOXB9 (Homo sapiens, UniProt P17482 171-250, T197M)
# HOXC9 [2] = biological target: HOXC9 (Homo sapiens, UniProt P31274 178-260, K195R)
# HOXA7 [3] = biological target: HOXA7 (Homo sapiens, UniProt P31268 116-202)
# HOXC10 [4] = biological target: HOXC10 (Homo sapiens, UniProt Q9NYD6 254-340)
# HOXB6 [5] = biological target: HOXB6 (Homo sapiens, UniProt P17509 132-218, K202E)
# HOXB9 [6] = biological target: HOXB9 (Homo sapiens, UniProt P17482 171-250)
# HOXC9 [7] = biological target: HOXC9 (Homo sapiens, UniProt P31274 178-260)
# MSX2 [8] = biological target: MSX2 (Homo sapiens, UniProt P35548 130-214, R199I)
# HOXD13 [9] = biological target: HOXD13 (Homo sapiens, UniProt P35453 263-343, T313R)
# HOXC9 [10] = biological target: HOXC9 (Homo sapiens, UniProt P31274 178-260, R193K)
# HOXC10 [11] = biological target: HOXC10 (Homo sapiens, UniProt Q9NYD6 254-340, K271E)
# MSX2 [12] = biological target: MSX2 (Homo sapiens, UniProt P35548 130-214)
# HOXB9 [13] = biological target: HOXB9 (Homo sapiens, UniProt P17482 171-250, R186Q)
# HOXC9 [14] = biological target: HOXC9 (Homo sapiens, UniProt P31274 178-260, R222W)
# MSX2 [15] = biological target: MSX2 (Homo sapiens, UniProt P35548 130-214, F161Y)
# HOXA7 [16] = biological target: HOXA7 (Homo sapiens, UniProt P31268 116-202, W177C)
# HOXB6 [17] = biological target: HOXB6 (Homo sapiens, UniProt P17509 132-218)
# HOXA4 [18] = biological target: HOXA4 (Homo sapiens, UniProt Q00056 201-287, W262R)
# HOXA4 [19] = biological target: HOXA4 (Homo sapiens, UniProt Q00056 201-287, R217L)
# HOXA4 [20] = biological target: HOXA4 (Homo sapiens, UniProt Q00056 201-287)
# HOXA4 [21] = biological target: HOXA4 (Homo sapiens, UniProt Q00056 201-287, W262F)
# VENTX [22] = biological target: T1, VENTX (Homo sapiens, UniProt O95231 78-163, R121Q)
# T1 sequence: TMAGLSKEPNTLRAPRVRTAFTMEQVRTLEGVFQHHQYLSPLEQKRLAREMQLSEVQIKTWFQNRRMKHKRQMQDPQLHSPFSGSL
# VENTX [23] = biological target: T2, VENTX (Homo sapiens, UniProt O95231 78-163)
# T2 sequence: T1 sequence with Q44R
# VENTX [24] = biological target: T3, VENTX (Homo sapiens, UniProt O95231 78-163, Y115F)
# T3 sequence: T1 sequence with Y38F, Q44R
# CRX = CRX (Homo sapiens, UniProt O43186 26-111, R41L)
# ALX1 [25] = biological target: ALX1 (Homo sapiens, UniProt Q15699 118-204, L144V)
# ALX1 [26] = biological target: ALX1 (Homo sapiens, UniProt Q15699 118-204, L144R)
# ALX1 [27] = biological target: ALX1 (Homo sapiens, UniProt Q15699 118-204)
# ALX4 = ALX4 (Homo sapiens, UniProt Q9H161 200-286, Q225E)
# HOXD13 [28] = biological target: HOXD13 (Homo sapiens, UniProt P35453 263-343)
# HOXD13 [29] = biological target: HOXD13 (Homo sapiens, UniProt P35453 263-343, T313A)
# Chain of HOXD13 (Homo sapiens, UniProt P35453 263-343, T313A) (P35453 263-343 T313A): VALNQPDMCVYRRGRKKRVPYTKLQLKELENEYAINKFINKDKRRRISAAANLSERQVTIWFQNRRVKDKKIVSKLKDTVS
# Chain of HOXC10 (Homo sapiens, UniProt Q9NYD6 254-340, K271E) (Q9NYD6 254-340 K271E): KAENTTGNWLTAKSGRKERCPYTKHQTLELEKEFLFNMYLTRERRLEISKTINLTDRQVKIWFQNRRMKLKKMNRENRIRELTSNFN
# Chain of HOXB9 (Homo sapiens, UniProt P17482 171-250, R186Q) (P17482 171-250 R186Q): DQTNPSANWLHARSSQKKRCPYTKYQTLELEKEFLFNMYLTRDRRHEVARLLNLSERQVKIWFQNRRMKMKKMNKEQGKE
# Chain of HOXB9 (Homo sapiens, UniProt P17482 171-250) (P17482 171-250): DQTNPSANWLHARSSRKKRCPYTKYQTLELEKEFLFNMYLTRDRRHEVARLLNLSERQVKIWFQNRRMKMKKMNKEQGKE
# Chain of HOXC9 (Homo sapiens, UniProt P31274 178-260) (P31274 178-260): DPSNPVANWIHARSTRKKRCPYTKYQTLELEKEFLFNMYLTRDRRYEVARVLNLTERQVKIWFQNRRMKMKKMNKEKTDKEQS
# Chain of HOXB9 (Homo sapiens, UniProt P17482 171-250, T197M) (P17482 171-250 T197M): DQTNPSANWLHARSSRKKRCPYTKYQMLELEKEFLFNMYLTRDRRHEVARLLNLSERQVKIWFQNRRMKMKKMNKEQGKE
# Chain of HOXC9 (Homo sapiens, UniProt P31274 178-260, K195R) (P31274 178-260 K195R): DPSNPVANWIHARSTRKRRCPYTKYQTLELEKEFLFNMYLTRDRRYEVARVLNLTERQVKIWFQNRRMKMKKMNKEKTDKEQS
# Chain of HOXC9 (Homo sapiens, UniProt P31274 178-260, R193K) (P31274 178-260 R193K): as the sequence (P31274 178-260) above, with R16K counted along it
# Chain of HOXC9 (Homo sapiens, UniProt P31274 178-260, R222W) (P31274 178-260 R222W): as the sequence (P31274 178-260) above, with R45W counted along it
# Chain of HOXD13 (Homo sapiens, UniProt P35453 263-343, T313R) (P35453 263-343 T313R): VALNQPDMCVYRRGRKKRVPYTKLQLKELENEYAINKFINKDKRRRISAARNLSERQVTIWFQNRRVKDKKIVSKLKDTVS
# Chain of HOXC10 (Homo sapiens, UniProt Q9NYD6 254-340) (Q9NYD6 254-340): as the sequence (Q9NYD6 254-340 K271E) above, with E18K counted along it
# Chain of HOXA7 (Homo sapiens, UniProt P31268 116-202, W177C) (P31268 116-202 W177C): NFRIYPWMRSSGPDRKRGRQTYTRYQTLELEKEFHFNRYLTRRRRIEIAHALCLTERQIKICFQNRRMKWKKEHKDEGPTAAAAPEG
# Chain of HOXD13 (Homo sapiens, UniProt P35453 263-343) (P35453 263-343): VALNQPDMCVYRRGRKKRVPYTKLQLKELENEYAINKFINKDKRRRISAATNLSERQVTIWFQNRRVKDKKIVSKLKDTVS
# Chain of HOXB6 (Homo sapiens, UniProt P17509 132-218, K202E) (P17509 132-218 K202E): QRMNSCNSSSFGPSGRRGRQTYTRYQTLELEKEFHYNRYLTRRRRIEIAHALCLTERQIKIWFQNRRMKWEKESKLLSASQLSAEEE
# Chain of HOXB6 (Homo sapiens, UniProt P17509 132-218) (P17509 132-218): as the sequence (P17509 132-218 K202E) above, with E71K counted along it
# Chain of HOXA7 (Homo sapiens, UniProt P31268 116-202) (P31268 116-202): as the sequence (P31268 116-202 W177C) above, with C62W counted along it
# Chain of HOXA4 (Homo sapiens, UniProt Q00056 201-287, W262F) (Q00056 201-287 W262F): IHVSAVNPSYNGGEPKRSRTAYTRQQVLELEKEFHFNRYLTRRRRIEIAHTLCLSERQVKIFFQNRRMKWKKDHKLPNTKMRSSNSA
# Chain of HOXA4 (Homo sapiens, UniProt Q00056 201-287, W262R) (Q00056 201-287 W262R): as the sequence (Q00056 201-287 W262F) above, with F62R counted along it
# Chain of ALX1 (Homo sapiens, UniProt Q15699 118-204) (Q15699 118-204): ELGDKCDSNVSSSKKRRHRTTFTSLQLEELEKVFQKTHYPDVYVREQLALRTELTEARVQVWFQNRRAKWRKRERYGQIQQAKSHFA
# Chain of ALX4 (Q9H161 200-286 Q225E): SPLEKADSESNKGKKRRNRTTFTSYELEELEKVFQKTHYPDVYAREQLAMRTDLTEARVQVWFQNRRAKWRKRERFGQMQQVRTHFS
# Chain of ALX1 (Homo sapiens, UniProt Q15699 118-204, L144V) (Q15699 118-204 L144V): as the sequence (Q15699 118-204) above, with L27V counted along it
# Chain of HOXA4 (Homo sapiens, UniProt Q00056 201-287, R217L) (Q00056 201-287 R217L): as the sequence (Q00056 201-287 W262F) above, with R17L, F62W counted along it
# Chain of MSX2 (Homo sapiens, UniProt P35548 130-214) (P35548 130-214): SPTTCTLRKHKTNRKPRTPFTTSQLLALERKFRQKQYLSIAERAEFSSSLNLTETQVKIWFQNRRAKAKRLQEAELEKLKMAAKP
# Chain of ALX1 (Homo sapiens, UniProt Q15699 118-204, L144R) (Q15699 118-204 L144R): as the sequence (Q15699 118-204) above, with L27R counted along it
# Chain of CRX (O43186 26-111 R41L): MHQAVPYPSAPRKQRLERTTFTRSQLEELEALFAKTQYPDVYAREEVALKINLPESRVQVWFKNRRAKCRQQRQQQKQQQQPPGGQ
# Chain of HOXA4 (Homo sapiens, UniProt Q00056 201-287) (Q00056 201-287): as the sequence (Q00056 201-287 W262F) above, with F62W counted along it
# Chain of MSX2 (Homo sapiens, UniProt P35548 130-214, F161Y) (P35548 130-214 F161Y): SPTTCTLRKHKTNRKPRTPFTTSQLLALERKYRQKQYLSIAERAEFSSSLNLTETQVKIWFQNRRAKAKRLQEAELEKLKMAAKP
# Chain of MSX2 (Homo sapiens, UniProt P35548 130-214, R199I) (P35548 130-214 R199I): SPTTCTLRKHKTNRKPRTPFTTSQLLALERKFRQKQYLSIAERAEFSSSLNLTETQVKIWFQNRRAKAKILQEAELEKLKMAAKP
sequence,measurement,setting,value
ATTTAATG,binding signal,HOXB9 [1],"10.2 upbm affinity estimate (log intensity, higher = more binding, comparable within an allelic series)"
same,binding signal,HOXC9 [2],"13.1 upbm affinity estimate (log intensity, higher = more binding, comparable within an allelic series)"
same,binding signal,HOXA7 [3],"11.3 upbm affinity estimate (log intensity, higher = more binding, comparable within an allelic series)"
same,binding signal,HOXC10 [4],"12.4 upbm affinity estimate (log intensity, higher = more binding, comparable within an allelic series)"
same,binding signal,HOXB6 [5],"10.1 upbm affinity estimate (log intensity, higher = more binding, comparable within an allelic series)"
same,binding signal,HOXB9 [6],"12.3 upbm affinity estimate (log intensity, higher = more binding, comparable within an allelic series)"
same,binding signal,HOXC9 [7],"13 upbm affinity estimate (log intensity, higher = more binding, comparable within an allelic series)"
same,binding signal,MSX2 [8],"11.4 upbm affinity estimate (log intensity, higher = more binding, comparable within an allelic series)"
same,binding signal,HOXD13 [9],"10.7 upbm affinity estimate (log intensity, higher = more binding, comparable within an allelic series)"
same,binding signal,HOXC9 [10],"13 upbm affinity estimate (log intensity, higher = more binding, comparable within an allelic series)"
same,binding signal,HOXC10 [11],"12.2 upbm affinity estimate (log intensity, higher = more binding, comparable within an allelic series)"
same,binding signal,MSX2 [12],"12.2 upbm affinity estimate (log intensity, higher = more binding, comparable within an allelic series)"
same,binding signal,HOXB9 [13],"12.1 upbm affinity estimate (log intensity, higher = more binding, comparable within an allelic series)"
same,binding signal,HOXC9 [14],"11.2 upbm affinity estimate (log intensity, higher = more binding, comparable within an allelic series)"
same,binding signal,MSX2 [15],"12 upbm affinity estimate (log intensity, higher = more binding, comparable within an allelic series)"
same,binding signal,HOXA7 [16],"8.91 upbm affinity estimate (log intensity, higher = more binding, comparable within an allelic series)"
same,binding signal,HOXB6 [17],"11.9 upbm affinity estimate (log intensity, higher = more binding, comparable within an allelic series)"
CCCGGTTC,binding signal,HOXB9 [1],"8.56 upbm affinity estimate (log intensity, higher = more binding, comparable within an allelic series)"
same,binding signal,HOXA4 [18],"9.88 upbm affinity estimate (log intensity, higher = more binding, comparable within an allelic series)"
same,binding signal,HOXC9 [2],"9.5 upbm affinity estimate (log intensity, higher = more binding, comparable within an allelic series)"
same,binding signal,HOXA4 [19],"9.82 upbm affinity estimate (log intensity, higher = more binding, comparable within an allelic series)"
same,binding signal,HOXB9 [6],"8.35 upbm affinity estimate (log intensity, higher = more binding, comparable within an allelic series)"
same,binding signal,HOXC9 [7],"9.62 upbm affinity estimate (log intensity, higher = more binding, comparable within an allelic series)"
same,binding signal,HOXC9 [10],"9.59 upbm affinity estimate (log intensity, higher = more binding, comparable within an allelic series)"
same,binding signal,HOXA4 [20],"9.74 upbm affinity estimate (log intensity, higher = more binding, comparable within an allelic series)"
same,binding signal,HOXB9 [13],"8.47 upbm affinity estimate (log intensity, higher = more binding, comparable within an allelic series)"
same,binding signal,HOXC9 [14],"9.68 upbm affinity estimate (log intensity, higher = more binding, comparable within an allelic series)"
same,binding signal,HOXA4 [21],"9.9 upbm affinity estimate (log intensity, higher = more binding, comparable within an allelic series)"
CCTAATCG,binding signal,VENTX [22],"11.4 upbm affinity estimate (log intensity, higher = more binding, comparable within an allelic series)"
same,binding signal,VENTX [23],"12.5 upbm affinity estimate (log intensity, higher = more binding, comparable within an allelic series)"
same,binding signal,VENTX [24],"11.3 upbm affinity estimate (log intensity, higher = more binding, comparable within an allelic series)"
same,binding signal,CRX,"10.8 upbm affinity estimate (log intensity, higher = more binding, comparable within an allelic series)"
GGCGATTA,binding signal,VENTX [22],"11 upbm affinity estimate (log intensity, higher = more binding, comparable within an allelic series)"
same,binding signal,ALX1 [25],"8.58 upbm affinity estimate (log intensity, higher = more binding, comparable within an allelic series)"
same,binding signal,ALX1 [26],"8.54 upbm affinity estimate (log intensity, higher = more binding, comparable within an allelic series)"
same,binding signal,ALX1 [27],"9.05 upbm affinity estimate (log intensity, higher = more binding, comparable within an allelic series)"
GCAATAAA,binding signal,HOXB9 [1],"10 upbm affinity estimate (log intensity, higher = more binding, comparable within an allelic series)"
same,binding signal,HOXC9 [2],"13.2 upbm affinity estimate (log intensity, higher = more binding, comparable within an allelic series)"
same,binding signal,HOXA7 [3],"11.2 upbm affinity estimate (log intensity, higher = more binding, comparable within an allelic series)"
same,binding signal,HOXC10 [4],"12.8 upbm affinity estimate (log intensity, higher = more binding, comparable within an allelic series)"
same,binding signal,HOXB6 [5],"9.94 upbm affinity estimate (log intensity, higher = more binding, comparable within an allelic series)"
same,binding signal,ALX4,"10.5 upbm affinity estimate (log intensity, higher = more binding, comparable within an allelic series)"
same,binding signal,HOXB9 [6],"12.6 upbm affinity estimate (log intensity, higher = more binding, comparable within an allelic series)"
same,binding signal,HOXC9 [7],"13.3 upbm affinity estimate (log intensity, higher = more binding, comparable within an allelic series)"
same,binding signal,HOXD13 [9],"11 upbm affinity estimate (log intensity, higher = more binding, comparable within an allelic series)"
same,binding signal,HOXC9 [10],"13.1 upbm affinity estimate (log intensity, higher = more binding, comparable within an allelic series)"
same,binding signal,HOXD13 [28],"12.3 upbm affinity estimate (log intensity, higher = more binding, comparable within an allelic series)"
same,binding signal,HOXC10 [11],"12.3 upbm affinity estimate (log intensity, higher = more binding, comparable within an allelic series)"
same,binding signal,HOXD13 [29],"12.1 upbm affinity estimate (log intensity, higher = more binding, comparable within an allelic series)"
same,binding signal,HOXB9 [13],"12.3 upbm affinity estimate (log intensity, higher = more binding, comparable within an allelic series)"
same,binding signal,HOXC9 [14],"11.4 upbm affinity estimate (log intensity, higher = more binding, comparable within an allelic series)"
same,binding signal,HOXA7 [16],"8.8 upbm affinity estimate (log intensity, higher = more binding, comparable within an allelic series)"
same,binding signal,HOXB6 [17],"11.7 upbm affinity estimate (log intensity, higher = more binding, comparable within an allelic series)"
ATAATCGG,binding signal,VENTX [22],"10.6 upbm affinity estimate (log intensity, higher = more binding, comparable within an allelic series)"
same,binding signal,VENTX [24],"10.7 upbm affinity estimate (log intensity, higher = more binding, comparable within an allelic series)"
TCGTTAAA,binding signal,HOXB9 [1],"9.96 upbm affinity estimate (log intensity, higher = more binding, comparable within an allelic series)"
same,binding signal,HOXC9 [2],"12.5 upbm affinity estimate (log intensity, higher = more binding, comparable within an allelic series)"
same,binding signal,HOXC10 [4],"12.4 upbm affinity estimate (log intensity, higher = more binding, comparable within an allelic series)"
same,binding signal,HOXB9 [6],"11.7 upbm affinity estimate (log intensity, higher = more binding, comparable within an allelic series)"
same,binding signal,HOXC9 [7],"12.7 upbm affinity estimate (log intensity, higher = more binding, comparable within an allelic series)"
same,binding signal,HOXD13 [9],"10.8 upbm affinity estimate (log intensity, higher = more binding, comparable within an allelic series)"
same,binding signal,HOXC9 [10],"12.4 upbm affinity estimate (log intensity, higher = more binding, comparable within an allelic series)"
same,binding signal,HOXD13 [28],"12 upbm affinity estimate (log intensity, higher = more binding, comparable within an allelic series)"
same,binding signal,HOXC10 [11],"12.1 upbm affinity estimate (log intensity, higher = more binding, comparable within an allelic series)"
same,binding signal,HOXD13 [29],"11.7 upbm affinity estimate (log intensity, higher = more binding, comparable within an allelic series)"
same,binding signal,HOXB9 [13],"11.3 upbm affinity estimate (log intensity, higher = more binding, comparable within an allelic series)"
same,binding signal,HOXC9 [14],"10.9 upbm affinity estimate (log intensity, higher = more binding, comparable within an allelic series)"
